Pf growth 96h = P. falciparum growth inhibition at 96 hours. P. falciparum luciferase reporter growth, 96 h. Potency, µM (top dose mostly 28.7 µM), without a hit: at the top dose activity change, negative = inhibition, most hits filed as inhibitors. 6.9% of 320,000 active. AID 504834; also: % is scaled to controls: 0 for no effect and ±100 for the full control effect
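Luminescence readout: decreased luciferase signal marks inhibited growth of reporter-expressing P. falciparum in infected red cells (2% hematocrit, 0.05% parasitemia final), exposed to compound two generations (96 h, 37 C, 5% CO2).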
Vaccinia mCherry = inhibitors of vaccinia virus infection (mCherry reporter signal); Vaccinia virus mCherry reporter infection, fluorescence; Potency, µM (series often up to 36.5 µM), for the others: top-dose activity change, negative = inhibition, most hits filed as inhibitors; 0.63% of 310,000 active; AID 720579; calls by dose curve; tested in A549 cells; also: % is scaled to controls: 0 for no effect and ±100 for the full control effect; nearly all actives have a fitted effect of over 35% in size
HCV inh = blocks hepatitis C virus | 3.4% of 340,000 active | Potency, µM (highest dose often 41.8 µM), for the others: at the top dose activity change, negative = inhibition, actives largely listed as inhibitors | AID 651820 | Huh7.5.1 HCVcc-Cre infection, luciferase reporter, 44 h; also: % is scaled to controls: 0 for no effect and ±100 for the full control effect
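Cells seeded at 1,000/well and cultured 4 h, then compounds added followed by HCVcc-Cre virus (~0.5 moi). After 44 h further culture, luciferase substrate was added, plates held 15 min at room temperature, and luminescence read for 15 sec.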
VACV Venus inh = vaccinia inhibition (Venus reporter); Vaccinia virus Venus reporter expression, fluorescence; 0.46% of 330,000 active; Potency, µM (titrated, usually from 36.5 µM), for inactives: at the highest dose activity change, negative = inhibition, most hits filed as inhibitors; calls by dose curve; tested in A549 cells; also: % is scaled to controls: 0 for no effect and ±100 for the full control effect; nearly all actives have a fitted effect of over 30% in size
NS1 function inh = inhibitors of influenza NS1 protein function; Potency, µM (doses to about 46.1 µM), for inactives: at the highest dose activity, positive = more growth; 0.4% of 270,000 active; AID 2326; calls by dose curve; also: actives are rising curves; nearly all actives have a fitted effect of over 50% in size
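In this qHTS, NS1 from influenza A is expressed in budding yeast, where it slows growth. Cells are switched from glucose to 2% galactose medium (pH 6.0, -URA), treated with compound, and growth recovery is read at OD600.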
Pf growth 48h = inhibits P. falciparum growth in the first generation, 48 h | 5.9% of 310,000 active | Potency, µM (top dose mostly 28.7 µM), for the others: at the top dose activity change, negative = inhibition, actives largely listed as inhibitors | P. falciparum luciferase growth in erythrocytes, 48 h | AID 504832; also: % is scaled to controls: 0 for no effect and ±100 for the full control effect
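Luciferase-expressing P. falciparum in infected erythrocytes (2% hematocrit, 0.1% parasitemia final) in RPMI 1640/0.5% Albumax were exposed to compound for 48 hours at 37 C, 5% CO2; growth read as luminescence.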
* marks the source's active call; other numbers are inactive results; [ ] = remark or other dose. A selection: hits, their analogues and other compounds. The true share with any hit is near 11%. Unless noted, calls follow the shape of the dose curve; as a rule, active = well fitted inhibition curve with a large enough effect; inconclusive = small, poorly fitted or top-dose-only effect, or another doubt; inactive = no such curve, though single readings can be large or run the other way. Potency is read from the fitted curve at half-maximal effect.

For COc1cccc(N2CCN(C(=O)c3cc(-c4ccccc4)nc4c3cnn4C(C)C)CC2)c1 the results were HCV inh 11µM*.
For COc1ccc(CCNC(=O)c2ccc(CNS(=O)(=O)c3cc(C)ccc3C)cc2)cc1OC the results were Pf growth 96h 5.2µM*, HCV inh inconclusive, VACV Venus inh inconclusive and NS1 function inh -7%.
CC(C)(C)OC(=O)CC[C@@H](C(=O)NCCCCCCCCCCC(=O)N1CCN(C(=O)OC(C)(C)C)CC1)n1cc(CCCCCNC(=O)OC(C)(C)C)nn1 was read as Pf growth 96h 0.33µM*, Vaccinia mCherry -19%, HCV inh -14%, VACV Venus inh inconclusive and Pf growth 48h 0.37µM*.
For CCNc1nc(NCC)nc(N/N=C/c2ccc(N(C)C)cc2)n1 the results were Pf growth 96h inconclusive, Vaccinia mCherry -20%, HCV inh 8%, VACV Venus inh -6% and Pf growth 48h 13µM*.
Screening COC(=O)c1ccccc1NC(=O)/C=C/c1cc(OC)c(OC)c(OC)c1 returned Pf growth 96h inconclusive, HCV inh 5µM*, VACV Venus inh 1% and NS1 function inh 6%.
Screening Cc1cc(C)n2c(Nc3ccccc3C)c(-c3cccs3)nc2n1 returned Vaccinia mCherry inactive and VACV Venus inh -10%.
Cc1sc2ncnc(NCCc3ccc(S(N)(=O)=O)cc3)c2c1C was read as Pf growth 96h inconclusive, Vaccinia mCherry -9%[1.46 µM], HCV inh 1µM*, VACV Venus inh inconclusive and NS1 function inh 1%.
`CCOC(=O)C1(C)NC(c2cccs2)C2C(=O)N(c3ccccc3)C(=O)C21` (stereo not drawn) gave Pf growth 96h inconclusive, Vaccinia mCherry -6%, HCV inh -10%, VACV Venus inh -5% and Pf growth 48h inconclusive.
`CCOC(=O)N1CCN(S(=O)(=O)c2ccc(C(=O)NNc3nc4cc(C)cc(C)c4s3)cc2)CC1` gave Pf growth 96h inconclusive, Vaccinia mCherry 13µM*, HCV inh 3.5µM*, VACV Venus inh inconclusive, NS1 function inh inconclusive and Pf growth 48h inconclusive.
For COc1ccc(S(=O)(=O)N[C@@H](Cc2ccccc2)C(=O)N2CC[C@@]3(O)CCCC[C@H]3C2)cc1 the results were HCV inh -3%, VACV Venus inh -19%, NS1 function inh -13% and Pf growth 48h -21%.
Screening O=C(N/N=C/c1ccccc1O)NC12CC3CC(CC(C3)C1)C2 returned Pf growth 96h 2.6µM*, Vaccinia mCherry inconclusive, HCV inh -19%, VACV Venus inh -26%, NS1 function inh -6% and Pf growth 48h 1.2µM*.
Screening Cc1cc(Cl)c2oc(C(=O)N(C)CCCCN3CCOCC3)c(C)c2c1 returned Pf growth 96h inconclusive, Vaccinia mCherry 7%, HCV inh inconclusive, VACV Venus inh -7%, NS1 function inh 18% and Pf growth 48h -13%.
Cc1nnc(SCc2ccccn2)n(N)c1=O was read as Pf growth 96h 50%, Vaccinia mCherry -12%, HCV inh 9%, VACV Venus inh -9% and Pf growth 48h -9%.
`CCN(CC)C(=S)SCC(=O)Nc1nc(=O)c2ccccc2s1` gave Pf growth 96h 55%, HCV inh 1%, NS1 function inh 13% and Pf growth 48h 33%.
O=C(CCC(C(=O)c1ccccc1)c1ccccc1)c1ccccc1 (stereo not drawn) was read as Vaccinia mCherry inactive and VACV Venus inh -18%.
C=CCNC(=O)CN(c1cc(Cl)ccc1OC)S(=O)(=O)c1ccc(C)c([N+](=O)[O-])c1 was read as Pf growth 96h 86%, Vaccinia mCherry -24%, HCV inh 4%, VACV Venus inh -10%, NS1 function inh 2% and Pf growth 48h 2.6µM*.
